Tests used:
[1] = target: PEG-3 (UniProt Q6IN02); assay: inhibition of PEG-3 promoter-driven reporter – cell-based, HeLa, luciferase, CREF/GAPDH counter-screen panel, dose response (AID 624167); details: CREF/GAPDH counter-screens; HeLa PEG-Prom luciferase reporter, overnight, run 1, dose range 1, at 100 µM (top of the series) unless noted
[2] = target: PEG-3 (UniProt Q6IN02); assay: as above; details: CREF/GAPDH counter-screens; HeLa PEG-Prom luciferase reporter, overnight, run 2, dose range 1, at 100 µM (top of the series) unless noted

Chain of PEG-3 (Q6IN02 whole entry, looked up): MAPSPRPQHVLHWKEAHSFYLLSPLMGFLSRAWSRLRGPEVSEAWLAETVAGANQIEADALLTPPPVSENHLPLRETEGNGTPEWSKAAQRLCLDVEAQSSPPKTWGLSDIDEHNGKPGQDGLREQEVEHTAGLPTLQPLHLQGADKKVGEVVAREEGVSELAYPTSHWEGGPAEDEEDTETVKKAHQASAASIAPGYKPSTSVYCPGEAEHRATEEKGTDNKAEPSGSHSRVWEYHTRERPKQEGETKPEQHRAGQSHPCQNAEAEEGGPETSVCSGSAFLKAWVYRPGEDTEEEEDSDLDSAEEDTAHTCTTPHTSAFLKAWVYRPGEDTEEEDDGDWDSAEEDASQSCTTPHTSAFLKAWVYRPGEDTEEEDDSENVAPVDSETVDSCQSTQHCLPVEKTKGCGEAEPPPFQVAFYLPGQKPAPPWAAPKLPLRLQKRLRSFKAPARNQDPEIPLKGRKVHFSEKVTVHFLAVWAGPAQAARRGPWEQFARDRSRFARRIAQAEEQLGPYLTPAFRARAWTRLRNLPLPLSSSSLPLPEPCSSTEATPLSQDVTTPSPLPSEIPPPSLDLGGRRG

SMILES | inhibition [1] [%] | inhibition [2] [%]
COc1ccc(-c2nc3c(C(=O)NCCN(C)C)cccc3c3ccccc23)cc1 | 102 | 99.5
O=S(=O)(c1cccc(F)c1)N1CCN(c2nc(-c3cccnc3)nc3ccccc23)CC1 | 26.5 | 46.2
Cc1ccc(-c2nc(C(Cl)Cl)c3ccccc3n2)cc1 | 96.2 | 97.4
COc1ccc2c(c1OC)C(=O)N1c3ccccc3C(=O)N(c3ccccc3F)C21 (stereo not drawn) | 62.8 | 68.7
CCCCCc1ccc(OCCCC[n+]2cccc(C)c2)c(CCCCC)c1 | 98.6 | 101
CCOc1ccc2[nH]c3c(NCCc4ccc(OC)c(OC)c4)ncnc3c2c1 | 99 | 100
Cc1ccc2nc(N(CCCN(C)C)C(=O)c3ccc4c(c3)CCCC4)sc2c1 | 99.5 | 101
COc1cc(/C=C/[N+](=O)[O-])ccc1OC(=O)/C=C/c1ccc(F)cc1 | -70.5 | -151
O=C(CCCN1C(=O)/C(=C/c2cccc(Br)c2)SC1=S)Nc1cccnc1 | 101 | 96.5
N=c1n(CCN2CCCC2)c2ccccc2n1CC(O)c1ccc(Cl)c(Cl)c1 (stereo not drawn) | 99.3 | 101
COc1ccc(-c2cc(C(=O)Nc3ccccc3N3CCOCC3)c3ccccc3n2)cc1OC | 2.08 | 15
COc1cccc(Nc2nc(C(N)C3CCCCC3)cs2)n1 (stereo not drawn) | 98.9 | 102
CCc1ccc2c(c1)Sc1ccccc1CC2N1CCN(C)CC1 (stereo not drawn) | 102 | 102
CCOc1ccc(Nc2c3ccccc3nc3ccccc23)cc1 | 97.9 | 101
CC1CCCCN1CCNC(=O)c1ccc2c(=O)n(Cc3ccc(Cl)cc3)c(=S)[nH]c2c1 (stereo not drawn) | 101 | 99.1
COc1ccccc1CN(C)C(=O)c1cc(-c2cc(OC)c(OC)c(OC)c2)nc2ccccc12 | 83.8 | 84.7
COc1ccc2nc3n(c(=O)c2c1)-c1cc2ccccc2cc1C(=O)NC3Cc1ccc(O)cc1 (stereo not drawn) | 86.9 | 98.8

SMILES | inhibition [1] [%] | inhibition [2] [%]
CC1CCCC(C)N1C(=C(Cl)Cl)C(=C1SCCS1)[N+](=O)[O-] (stereo not drawn) | 50.8 | 68.9
O=C(c1ccco1)N1CCN(c2ncnc3c2[nH]c2ccc(Br)cc23)CC1 | 99.5 | 98.2
COCOCCn1cc(CN2CCS(=O)(=O)N(Cc3ccc(-c4ccc(Cl)c(Cl)c4)cc3)C(C(C)C)C2=O)nn1 (stereo not drawn) | 92.6 | 97.8
Cn1c(=O)c(C(=O)CCl)c(N)n(Cc2ccccc2)c1=O | 102 | 97.2
CNCC[C@H](Oc1cccc2ccccc12)c1cccs1 | 102 | 98.8
COc1ccc(OC)c(-c2cc(C(=O)N3CCN(c4ncccn4)CC3)c3ccccc3n2)c1 | 54.9 | 59.3
Cc1ccc(F)cc1-c1cc2nc(NCCCN(C)C)n(C)c(=O)c2s1 | 101 | 99.2
COc1ccc(-c2cc(C(F)F)n3ncc(C(=O)n4ccnc4C)c3n2)cc1 | 99.6 | 101
CC(C)CC(NS(=O)(=O)OCC(Cl)(Cl)Cl)c1ccccc1 (stereo not drawn) | 97.2 | 99.4
Cc1cc(Sc2ncnc(N)c2[N+](=O)[O-])ncn1 | 102 | 102
CCOC(=O)c1c(NC(=O)COc2ccccc2F)sc2c1CC(C)(C)NC2(C)C | 89.1 | 102
c1ccc(CN2CCC(Nc3nc(-c4cccnc4)nc4ccccc34)CC2)cc1 | 102 | 94.1
COc1ccc(S(=O)(=O)N2c3ccccc3OCC2c2ccccc2)cc1 (stereo not drawn) | -135 | -3.52
Cc1cccc(/C=C2/Sc3ccc(C(=O)NCCN4CCCC4)cc3NC2=O)c1 | 99.2 | 101
Cc1ccc(C(=O)N/C(=C\c2ccc(-c3cccc([N+](=O)[O-])c3)o2)C(=O)NCCCN(C)C)cc1 | 102 | 98.8
Cc1ccc(N2CC(C(=O)Nc3nccs3)CC2=O)cc1Cl (stereo not drawn) | 99.5 | 63.6
COc1cc(CNC(C)(C)CO)cc(Br)c1OCc1ccc(Cl)cc1 | 99 | 98.9

Reference: PubChem BioAssay
